According to PubChem BioAssay (Tox21):
Results filed as inconclusive are left out. The source made the active and inactive calls. The call rests on the fitted dose curve; in most records, active means well fitted cell-killing curve with a large enough effect in the repeat runs; inconclusive means weak or mixed curves, or effect the other way; inactive means flat fitted curve, though single readings scatter.

Assay: cAMP Responsive Elements (CRE) small molecule antagonists, cell-based qHTS assay: qHTS cell viability counter screen (AID 2060913); further: nearly all actives have a fitted effect of over 40% in size
Settings: CRE-bla HEK293T viability, CellTiter-Glo luminescence, 5 h; series mostly up to 92.4 µM; viability change, negative = cytotoxic: at the top concentration
Procedure, shortened: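 HEK293T CRE-bla, 2,000 cells/well, 18 h preincubation; cpd in DMSO + NKH477 0.25 uM final, 3 h 37 C/5% CO2; LiveBLAzer 2 h RT, then CellTiter-Glo 30 min RT, luminescence.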
On the % scale 0 is the no-effect control and ±100 the full control effect; potency means the concentration at half of the fitted maximal effect.

Structure (SMILES)	Potency	viability change, negative = cytotoxic
CCCCNC(=O)NS(=O)(=O)c1ccc(N)cc1	inactive	
CC(=O)Oc1ccc(C(c2ccc(OC(C)=O)cc2)c2ccccn2)cc1	inactive	
Cc1cc(NS(=O)(=O)c2ccc(N)cc2)nc(C)n1		-1.69% [at 42.5 µM] (inactive)
CNCCO		4.24% (inactive)
Clc1cc(Cl)c(Cl)c(Cl)c1Cl		3.55% (inactive)
O=C(CO)[C@@H](O)[C@H](O)[C@@H](O)CO		-1.92% [at 42.5 µM] (inactive)
O=Cc1cc(O)ccc1Br		-12.3% (inactive)
CCOC(=O)C1CC(=O)C(=C(O)C2CC2)C(=O)C1 (stereo not given)		-2.19% (inactive)
CC(C)CCCC(C)CCO (stereo not given)		6.16% (inactive)
NC(=O)c1ccccc1C(N)=O		1.56% (inactive)
C1CCN(CN2CCCCC2)CC1		-0.953% (inactive)
C/C=C/C=C/C=O		7.74% (inactive)
O=C(OCCOCCOC(=O)c1ccccc1)c1ccccc1	inactive	
CCC=CC#N		1.39% (inactive)
CC(C)(C)OC(=O)c1ccccc1C(=O)O		9.47% (inactive)
CCCCN(CCCC)CCC(O)c1cc2c(Cl)cc(Cl)cc2c2cc(C(F)(F)F)ccc12 (stereo not given)		-3.76% [at 42.5 µM] (inactive)
CC1(CN2CCC(n3c(=O)[nH]c4ccccc43)CC2)OCc2ccccc2-n2cccc21 (stereo not given)		-4.36% [at 42.5 µM] (inactive)
CCCCc1nc2cccnc2n1Cc1ccc(-c2ccccc2-c2nnn[nH]2)cc1		10.8% (inactive)
Nc1ccc([N+](=O)[O-])c(C(F)(F)F)c1		10.2% [at 42.5 µM] (inactive)
FC(F)(F)C(F)(F)C(F)(F)C(F)(F)C(F)(F)C(F)(F)CCI		4.81% [at 42.5 µM] (inactive)

Structure (SMILES)	Potency	viability change, negative = cytotoxic
Cc1occc(=O)c1OC(=O)C(C)C		9.42% (inactive)
C=C(C)C(=O)OCCOCCOCCOCCOC(=O)C(=C)C		-6.52% (inactive)
C=C(C)c1ccccc1		1.87% (inactive)
O=C(CCCN1CCC(O)(c2ccc(Br)cc2)CC1)c1ccc(F)cc1		-14.7% [at 42.5 µM] (inactive)
CNC(=O)NC		-7.64% (inactive)
COc1ccc2cc3[n+](cc2c1OC)CCc1cc2c(cc1-3)OCO2	inactive	
C=CC(=O)[O-].C=CC(=O)[O-].[Zn+2]		8.5% (inactive)
C=CCCCCCCCCCCC		-1.65% [at 8.39 µM] (inactive)
C=CCOCC(O)CCl (stereo not given)		0.422% (inactive)
Cc1cc(F)ccc1-c1cc(N2CC[C@@H](O)[C@H]2CO)ncc1N(C)C(=O)C(C)(C)c1cc(C(F)(F)F)cc(C(F)(F)F)c1	44.6 µM (active)	
NNc1nc(-c2ccc([N+](=O)[O-])cc2)cs1		-6.32% (inactive)
CC(=O)OCCc1ccccc1		3.65% (inactive)
CC(C)(C)NCCO		0.55% (inactive)
Cc1ccco1		1.1% (inactive)
O=C(NO)c1ccccc1		-2.16% (inactive)
CC(C)(C)C1=CC(=O)C=C(C(C)(C)C)C1=O		-3.69% (inactive)
CCN1CCCC(OC(=O)C(c2ccccc2)c2ccccc2)C1 (stereo not given)		5.26% [at 42.5 µM] (inactive)
CNc1c2c(nn1C)CCCC2		-0.578% [at 42.5 µM] (inactive)
C=CS(=O)(=O)O		0.85% (inactive)
CC1(C)CC(O)CC(C)(C)N1[O]		-1.94% (inactive)
